Source: PubChem BioAssay (several laboratories)
Bcl-xL primary = inhibitors of human Bcl-xL. actives 0.7% (n = 320,000). Q07817. GST-Bcl-xL / FITC-Bim BH3 peptide fluorescence polarization. inhibition, % at 10.9 µM;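 active = inhibition above the mean of all tested compounds plus 3 SD, cutoff set per campaign, cut at about 30% in these data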;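 also: 0% = DMSO wells and 100% = unlabeled Bim-BH3 peptide competitor; inhibitors lower millipolarization by displacing the labeled peptide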
GLD-1 TGE inh = GLD-1-TGE RNA interaction inhibition (C. elegans); AID 2280; inhibition, % at 5.96 µM; purified GLD-1 + fluorescein TGE RNA, fluorescence polarization; Q17339; actives 0.44% (n = 320,000);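 active = percent inhibition above a per-plate cutoff, the plate mean of test compounds plus 3 SD, cut at about 30% in these data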;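 also: 0% = DMSO wells with GLD-1 and probe and 100% = wells lacking GLD-1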
E coli Lon inh = inhibits E. coli Lon protease; P0A9M0; purified E. coli Lon protease, fluorescence polarization; inhibition, % at 7.94 µM; actives 0.42% (n = 360,000); AID 602123; in the data active = inhibition above about 13%, passing the limit was not always enough;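 also: 0% = enzyme with probe and DMSO and 100% = no enzyme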
Target sequence (P0A9M0 whole entry, looked up): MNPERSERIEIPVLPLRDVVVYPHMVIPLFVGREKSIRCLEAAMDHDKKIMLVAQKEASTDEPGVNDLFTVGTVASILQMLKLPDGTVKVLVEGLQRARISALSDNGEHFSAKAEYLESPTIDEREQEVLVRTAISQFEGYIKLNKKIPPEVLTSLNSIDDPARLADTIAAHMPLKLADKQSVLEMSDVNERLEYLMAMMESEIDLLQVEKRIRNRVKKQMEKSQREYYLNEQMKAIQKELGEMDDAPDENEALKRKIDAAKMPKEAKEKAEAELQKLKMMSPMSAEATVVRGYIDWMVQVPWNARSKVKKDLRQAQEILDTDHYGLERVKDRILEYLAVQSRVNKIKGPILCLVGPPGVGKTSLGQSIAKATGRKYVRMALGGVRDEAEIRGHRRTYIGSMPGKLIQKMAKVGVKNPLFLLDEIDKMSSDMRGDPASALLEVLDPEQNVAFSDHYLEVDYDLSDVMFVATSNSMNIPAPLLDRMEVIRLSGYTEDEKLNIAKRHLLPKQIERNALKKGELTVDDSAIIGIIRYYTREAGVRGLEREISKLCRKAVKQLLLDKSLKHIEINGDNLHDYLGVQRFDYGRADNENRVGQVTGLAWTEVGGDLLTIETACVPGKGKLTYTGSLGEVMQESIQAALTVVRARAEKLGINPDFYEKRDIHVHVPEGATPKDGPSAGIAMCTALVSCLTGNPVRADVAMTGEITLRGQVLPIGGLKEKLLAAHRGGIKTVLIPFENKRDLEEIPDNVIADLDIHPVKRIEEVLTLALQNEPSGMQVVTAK
EBV gp42 block = EBV gp42 inhibition; actives 0.42% (n = 220,000); Q1HVG2; inhibition, % (tested at 21.74 µM); AID 1085; Fluorescence polarization binding assay, mP read-out; in the data active = inhibition above about 50%
MEX-5 binding = C. elegans MEX-5 TCR-2 RNA binding activity | Q9XUB2 | MEX-5/FITC-TCR2 RNA binding, fluorescence polarization; active compounds read low | activity score (negative = inhibition of binding), % at 10 µM | actives 0.38% (n = 300,000) | AID 1832;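 active = inhibition past about -25% in most replicates, and total fluorescence under double the plate's negative control median, limit read from the data; inconclusive = replicates evenly split on the limit, or fluorescence at least double controls; inactive = too little inhibition in most replicates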;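 also: 0% = DMSO and -100% = 5 µM competing unlabeled TCR2 RNA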
MCL1-BIM inh = inhibitors of human MCL1 binding to BIM-BH3 peptide. Q07820. GST-MCL1 / FITC-Bim-BH3 fluorescence polarization. inhibition, % at 10.9 µM. actives 0.68% (n = 320,000). AID 2057;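 active = inhibition above the mean inhibition of all tested compounds plus 3 SD, set per campaign, cut at about 40% in these data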;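 also: 0% = DMSO wells and 100% = unlabeled Bim-BH3 peptide control; higher means more loss of mP so more displacement of Bim peptide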
E coli Lon conf = E. coli Lon inhibition confirmation | shares compounds with E coli Lon inh | purified E. coli Lon, fluorescence polarization | inhibition, % at 7.94 µM | actives 31% (n = 1,400); in the data active = inhibition above about 16%;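 also: 0% = enzyme with probe and DMSO and 100% = no enzyme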
Numbers without * were called inactive; ? = inconclusive; . = no result given; + = active, no number; ! = a repeat was not active. In the library only some 1.4% were active in any assay of this set; here they are far more common.

SMILES	Bcl-xL primary	GLD-1 TGE inh	E coli Lon inh	EBV gp42 block	MEX-5 binding	MCL1-BIM inh	E coli Lon conf
COc1cc(CNCc2ccc(SC)cc2)cc(OC)c1	2	1	-17	-23	-1	0	.
Cc1cc(Cl)ccc1OCC(=O)OCC(=O)NC1CCS(=O)(=O)C1 (centres undefined)	0	2	4	.	.	-3	.
Cc1onc(-c2c(F)cccc2Cl)c1C(=O)ONC(=O)c1ccco1	13	15	17*	0	-2	12	6
OC(C#Cc1ccccn1)c1cccs1 (centres undefined)	42*	21	30*	1	-35*	44*	5
CCN1CCN(Cc2ccc(NC(=O)c3ccc(C)c(NC(=O)c4cccc5[nH]ccc45)c3)cc2C(F)(F)F)CC1	0	1	13*!	-11	-1	1	8
Cc1ccc([C@H]2C(C(=O)O)=CC[C@@H](c3ccc(C(C)C)cc3)N2S(=O)(=O)c2ccc(C)cc2)cc1	.	1	16*	.	.	.	-3
COCCCNC(=O)C[C@H]1C[C@H](C(=O)N(C(C)C)C(C)C)[C@@]2(C)c3[nH]c4ccc(Cl)cc4c3CCN2C1=O	.	.	8	.	.	.	.
O=C(c1ccccc1NS(=O)(=O)c1ccccc1[N+](=O)[O-])N1CCCC1	-5	-8	-7	.	1	-10	.
CCOC(=O)C1CCCN(C(=O)Cc2c(C(=O)O)[nH]c3ccccc23)C1 (centres undefined)	0	8	24*	-4	0	-6	21*
COc1ccc(OC)c(NC(=O)CSc2nncc3ccc(OC)c(OC)c23)c1	1	10	50*	-1	-6	4	1
CCNC(=S)N/N=C1\C(=O)c2cccc3cccc1c23	6	5	-2	3	1	13	.
CCOC(=O)N1CCN(CC(=O)c2ccc(O)cc2O)CC1	6	41*	25*	.	?	2	29*
C#CCOCCOCCOCCNc1nc(N2CCN(C(=O)[C@H]([C@@H](C)CC)n3cc([C@@H](N)CO)nn3)CC2)nc(N2CCN(C(=O)[C@H]([C@@H](C)CC)n3cc([C@@H](N)CO)nn3)CC2)n1	.	.	.	-22	-5	.	.
COc1ccc2nc(SCC(=O)Nc3ccc(S(=O)(=O)N4CCCC4)cc3)c(C#N)cc2c1	-14	-45	-23	-61	10	-16	.
COc1cccc(C(=O)NCc2ccc3c(c2)cc(C)n3C)c1	12	24	31*	0	-5	10	16
Cc1ccc(-c2[nH]c3cc(C(=O)NCCCn4ccnc4)ccc3c(=O)c2O)cc1	-2	1	125*	-4	-5	38	92*
COC(=O)[C@H](C)NC(=O)NCCC1=CCCCC1	2	-3	24*	-15	3	-5	9
Nc1ccccc1N=Nc1ccccc1N	46*	17	49*	.	-1	47*	40*
O=C(OCCCOC(=O)c1cc[n+]([O-])cc1)c1cc[n+]([O-])cc1	0	-4	1	.	-1	-5	.
CCOc1ccc(Nc2nc(NCC(=O)O)nc(N)c2[N+](=O)[O-])cc1	17	17	19*	.	0	15	-24
COC(=O)Cc1c(C)c2ccc(OC(=O)c3ccccc3)cc2oc1=O	-3	2	33*	9	-2	-5	28*
CC(C)(C)C1CCC(C(=O)Nc2ccccc2N2CCOCC2)CC1 (centres undefined)	3	-1	0	.	.	-1	.
COC(=O)[C@H](CC(C)C)NC(=O)Cn1cnc2c(NCc3ccccc3)ncnc21	.	.	4	.	.	.	.
CC(C)C[C@H]1CN([C@@H](Cc2ccc(O)cc2)CN2CCC[C@H]2CN2C(=O)C(=O)NC[C@@H]2Cc2ccccc2)C(=O)C(=O)N1CC1CCCCCC1	.	.	9	.	.	.	.
CCCCc1nc(NCCNC(=O)c2ccccc2)c(C#N)c2c1CSC(C)(C)C2	28	8	12*	-10	3	18	-1
SMILES	Bcl-xL primary	GLD-1 TGE inh	E coli Lon inh	EBV gp42 block	MEX-5 binding	MCL1-BIM inh	E coli Lon conf
CCCC1C2CN(C(C)C)CC=C2C(C#N)=C(N)C1(C#N)C#N (centres undefined)	161*	132*	59*	69*	-75*	180*	18*
O=C(Cc1c(Cl)cccc1Cl)Nc1ccc(S(=O)(=O)Nc2ncccn2)cc1	0	2	19*	.	-2	1	-152
CCCS(=O)(=O)NC(=O)C1(C)CCN(C(=O)c2snnc2C)C1 (centres undefined)	.	.	-2	.	.	.	.
O=C(N/N=C/C=C\c1ccccc1[N+](=O)[O-])c1cccs1	10	5	-5	12	-1	11	.
C=CCN(c1nc(C)c(Br)c(OC)n1)S(=O)(=O)c1ccc(C)cc1	4	7	49*	.	1	5	6
CCCCN1C(=O)c2cccc3cc(O)cc(c23)C1=O	7	21	33*	.	0	8	6
CCc1noc(C)c1C(=O)OC(C)C(=O)Nc1ccc2c(c1)OCO2 (centres undefined)	7	-5	1	.	.	2	.
O=C1[C@H]2[C@@H](c3ccccc3)N[C@]3(CCCN(Cc4ccco4)C3=O)[C@H]2C(=O)N1Cc1ccccc1	.	.	96*	.	.	.	-4
CCCc1cc(=O)n2nc(N3CCC(C(=O)N4CCN(c5cccc(OC)c5)CC4)CC3)sc2n1	9	1	24*	.	1	4	1
COc1ccccc1N1CCN(C(=O)c2c(-c3c(F)cccc3Cl)noc2C)CC1	.	.	21*	.	1	.	4
COc1ccc(C2c3ccc4ccccc4c3Oc3ncn(Cc4ccco4)c(=N)c32)cc1OC (centres undefined)	2	5	-15	11	2	0	.
C=CCNc1ncnc2c1ncn2[C@H]1CN(Cc2ccc3c(c2)OCO3)C[C@@H](CO)O1	.	.	-9	.	.	.	.
O=S(=O)(Nc1ncccn1)c1ccc(Nc2ncnc3ccccc23)cc1	3	2	20*	-7	-6	0	81*
CC1(C)CC(=O)C2=C(C1)N(c1ccccc1)C(=O)C(C(=O)OCc1ccccc1)C2 (centres undefined)	.	.	-1	.	.	.	.
CCOC(=O)[C@]12CCC=C1N(Cc1ccccc1)C(=O)[C@H](CC(=O)NCCC(C)C)C2	.	.	-6	.	.	.	.
O=C(COc1ccc(Cl)cc1Cl)NN=C1CCCCC1	-4	3	-2	14	-3	4	.
COc1cccc(C=O)c1OCCN1C(=O)c2ccccc2C1=O	.	.	-9	.	2	.	.
COc1cc(CN2CCNC(=O)C2CC(=O)N2CCc3ccccc3C2)cc(OC)c1 (centres undefined)	21	18	2	-15	-1	21	.
O=S(=O)(CCNCCc1ccccc1)NC1CCCCC1	.	.	-9	.	.	.	.
COc1ccc(NC(=O)NNc2cc(N3CCOCC3)nc(N3CCOCC3)n2)cc1	-3	-3	34*	-15	-2	-5	15
